Experiment [1] can be described thus: qHTS assay to identify small molecule antagonists of the progesterone receptor (PR) signaling pathway - cell viability counter screen (AID 1346798). Note: nearly all actives have a fitted effect of over 50% in size. Note: potency is the fitted concentration of half-maximal effect. The essentials: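 ATP content as viability readout: CellTiter-Glo luminescence, 30 min room temperature, in PR-UAS-bla HEK293T cells after 16 hr compound/R5020 treatment at 37C and 5% CO2.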
Experiment [2] is described as follows: qHTS assay to identify small molecule agonists of the progesterone receptor (PR) signaling pathway - cell viability counter screen (AID 1346799; calls by dose curve; note: nearly all actives have a fitted effect of over 45% in size; note: potency is the fitted concentration of half-maximal effect). The essentials:
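Cytotoxicity in PR-bla HEK293T cells: 16 h compound, 37C; CellTiter-Glo added post-FRET read; luminescence after 30 min RT.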
(In qHTS, concentration-response curves come from the screen itself.)

A short description of experiment [3]: qHTS assay to identify small molecule antagonists of the TGF-beta/Smad signaling pathway - cell viability counter screen (AID 1346824). Note: nearly all actives have a fitted effect of over 50% in size. Note: potency is the fitted concentration of half-maximal effect. In short, it runs like this:
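Cytotoxicity counter-screen run in the same wells as the beta-lactamase Smad reporter read: CellTiter-Glo luminescence after 30 min at room temperature. HEK 293T SBE-bla cells had 5 hr compound exposure at 37 C with TGF-beta1 (0.25 ng/mL stock).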

Experiment [4] can be described thus: qHTS assay to identify small molecule agonists of the TGF-beta/Smad signaling pathway - cell viability counter screen (AID 1346829). Note: nearly all actives have a fitted effect of over 45% in size. Note: potency is the fitted concentration of half-maximal effect. In short, it runs like this: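 In parallel with the Smad reporter read, viability of HEK 293T cells stably carrying SBE-bla is quantified by ATP luminescence following 5 hr compound treatment.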
Experiment [5] can be described thus: qHTS assay to identify small molecule agonists of the TGF-beta/Smad signaling pathway (AID 1346859; active = well fitted activation curve with a large enough effect in the signal ratio in the repeat runs, not every such curve was filed as active; the % refers to the signal ratio; note: potency is the fitted concentration of half-maximal effect; for activation: series mostly up to about 77 µM). In short, it runs like this: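 Stable Smad binding element-beta-lactamase HEK 293T cells; 5 hr compound exposure at 37 C under 5% CO2; 2 hr room-temperature substrate step; fluorescence excited at 405 nm, collected at 460 nm and 530 nm.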
Experiment [6] addresses Thyrotropin-releasing hormone receptor (Homo sapiens) (UniProt P34981). Description: qHTS assay to identify small molecule antagonists of the thyrotropin-releasing hormone receptor (TRHR) signaling pathway (AID 1346877; active = well fitted inhibition curve with a large enough effect in the repeat runs, not every such curve was filed as active; note: series mostly up to about 51 µM). In short, it runs like this:
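Antagonism is measured as suppression of the calcium response to 1 nM TRH in TRHR-HEK293 cells that have been dye-loaded for 2 h at 37 °C after overnight plating. Each compound is tested at 15 concentrations in triplicate.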

Experiment [7] shares this target. In words: qHTS assay to identify small molecule agonists of the thyrotropin-releasing hormone receptor (TRHR) signaling pathway (AID 1346891; calls by dose curve;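 note: HEK293 cells expressing TRHR with calcium dye readout; series mostly up to about 58 µM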). The essentials: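 In 1536-format, 1500 TRHR-Hek293 cells per well grew 18 h, took up calcium dye for 2 h at 37 °C, received compound, and were read kinetically; 15-point titrations, triplicates.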
A short description of experiment [8]: Human pregnane X receptor (PXR) small molecule agonists, qHTS cell viability counter screen (AID 1346977). Note: nearly all actives have a fitted effect of over 50% in size. Note: potency is the fitted concentration of half-maximal effect. In short, it runs like this: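 Readout is CellTiter-Fluor fluorescence from PXR-Luc HepG2 cells. Plated cells rested 5hr, then were treated with compounds for 24hr at 37C and 5% CO2, with reagent present during the last hour.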
Experiment [9] is described as follows: Caspase-3/7 induction in HepG2 cells by small molecules, qHTS assay (AID 1346978). Note: nearly all actives have a fitted effect of over 15% in size. Note: potency is the fitted concentration of half-maximal effect. The essentials:
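Caspase-3/7 induction was measured by Caspase-Glo 3/7 luminescence (30 min, room temperature) after a 17 hr compound exposure of wild-type HepG2 cells seeded at 2,000 per well and pre-incubated 5 hr.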

Experiment [10] is described as follows: Caspase-3/7 induction in CHO-K1 cells by small molecules, qHTS cell viability counter screen (AID 1346979). Note: nearly all actives have a fitted effect of over 35% in size. Note: potency is the fitted concentration of half-maximal effect. The essentials: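 To flag cytotoxic compounds, treated CHO-K1 wild-type cells were given CellTiter-Fluor at 16hr and read fluorescently after 1hr at 37C; the caspase-3/7 luminescence was measured in these same wells.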

Values joined by “and” are separate entries in the source; they are usually repeats but may differ in a detail not shown here. Equal values may be shown once. Inconclusive results are not listed. A structure can be active in one record and inactive in another. Active and inactive are the calls of the source. Unless noted, calls come from the whole dose curve; as a rule, active = well fitted curve in the direction sought with a large enough effect in the repeat runs; inconclusive = weak or mixed curves; inactive = no such curve, though single readings can be large; an effect the other way counts as inactive or inconclusive.

These results are taken from PubChem BioAssay (Tox21).

Sequence of Thyrotropin-releasing hormone receptor (Homo sapiens) (P34981 whole entry, looked up): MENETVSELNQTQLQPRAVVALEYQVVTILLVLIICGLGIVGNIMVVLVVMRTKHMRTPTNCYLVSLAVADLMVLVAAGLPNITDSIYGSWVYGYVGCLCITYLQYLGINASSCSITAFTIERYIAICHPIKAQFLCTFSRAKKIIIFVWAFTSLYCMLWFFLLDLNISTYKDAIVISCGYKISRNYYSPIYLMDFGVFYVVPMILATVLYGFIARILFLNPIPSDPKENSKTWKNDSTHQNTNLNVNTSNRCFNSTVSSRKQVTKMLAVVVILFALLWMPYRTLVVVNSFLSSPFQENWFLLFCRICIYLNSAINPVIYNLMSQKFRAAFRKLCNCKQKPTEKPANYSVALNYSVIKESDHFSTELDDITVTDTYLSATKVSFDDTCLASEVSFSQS

In the case of `Oc1ccccc1-c1ccccc1`, the Potency entry in experiment [1], in [2], in experiment [3], in [4], in experiment [5] and in experiment [6] was “inactive” throughout. Besides, the Potency entry in [7], in [8], in [9] and in [10] was “inactive” each time.

As for `Cc1cc(-c2ccc(N)c(C)c2)ccc1N`, the Potency entry in experiment [1], in experiment [2], in experiment [3], in [4], in experiment [5] and in [9] was “inactive” each time. Moreover, the Potency entry in experiment [10] is “inactive”.

Turning to `O=[N+]([O-])O`, the Potency entry in experiment [1], in experiment [2], in [3], in [4], in experiment [5] and in experiment [8] was “inactive” throughout. The Potency entry in [9] and in experiment [10] was “inactive” in each case. Moreover, the outcome in experiment [3] was inactive.

Consider `CCn1cc[n+](C)c1C`, for which the Potency entry in experiment [1], in experiment [2], in experiment [3], in experiment [4], in experiment [5] and in experiment [8] was “inactive” throughout. In addition, the Potency result in experiment [9] and in experiment [10] was “inactive” in each case.

Take `CCC[N+]1(C)CCCCC1`: the Potency entry in experiment [1], in [2], in [3], in [4], in experiment [5] and in experiment [9] was “inactive” throughout. The Potency entry in experiment [10] is “inactive”.

For `CC(=O)[O][Hg][c]1ccccc1`, the Potency in [1] is 4.81 µM (active) and 3.86 µM (active) and 5.31 µM (active); in [2] it was 5.4 µM (active) and 5.45 µM (active) and 5.96 µM (active); in experiment [3] it was 7.69 µM (active) and 8.71 µM (active) and 10.7 µM (active); in experiment [4], 8.63 µM (active) and 7.76 µM (active) and 9.52 µM (active); in experiment [8], 2.24 µM (active) and 3.06 µM (active) and 4.73 µM (active); in [10], 762 nM (active) and 1.09 µM (active) and 1.88 µM (active). Further, the Potency result in experiment [9] was “inactive”.

Turning to `CCC(=O)C(CC(C)N(C)C)(c1ccccc1)c1ccccc1` (stereo not given), the Potency in [1] is 54.7 µM (active); in experiment [2], 43.5 µM (active). The Potency result in experiment [4], in [9] and in experiment [10] was “inactive” throughout.

As for `CC[n+]1ccccc1`, the Potency entry in experiment [2] is “inactive and 48.2 µM (active)”; in experiment [8], “inactive and 6.06 µM (active)”; in [10] it was “inactive and 763 nM (active)”. For the same molecule, the Potency entry in experiment [3], in [4], in experiment [5] and in experiment [9] was “inactive” throughout.

Regarding `Cc1cc(Cl)ccc1OCC(=O)O`, the Potency result in [1], in experiment [2], in experiment [3], in [4], in experiment [5] and in experiment [9] was “inactive” throughout. Moreover, the Potency entry in experiment [10] was “inactive”.

For the molecule `CCCCCCn1cc[n+](C)c1`, the Potency entry in experiment [1], in [2], in experiment [3], in experiment [4], in experiment [5] and in [9] was “inactive” each time. The Potency result in experiment [10] was “inactive”.

On to `CCCCCC[n+]1ccccc1`, for which the Potency entry in experiment [1], in experiment [2], in experiment [3], in experiment [4], in [5] and in [9] was “inactive” in each case. For the same molecule, the Potency entry in [10] is “inactive”.

For the molecule `Nc1ccc(-c2ccc(N)c(Cl)c2)cc1Cl`, the Potency entry in [2], in experiment [3], in experiment [4], in experiment [5], in [6] and in [7] was “inactive” each time. Further, the Potency in [9] was 13.8 µM (active); in experiment [10] it was 68.9 µM (active) and 1.43 µM (active) and 48.6 µM (active).

In the case of `OCCOc1ccccc1`, the Potency result in [1], in experiment [2], in [3], in experiment [4], in experiment [5] and in experiment [9] was “inactive” each time. For the same molecule, the Potency entry in experiment [10] was “inactive”.

Consider `C[C@]12CCC(=O)C=C1CC[C@@H]1[C@@H]2CC[C@]2(C)C(=O)CC[C@@H]12`, for which the Potency entry in experiment [2] is “inactive and 61.1 µM (active)”; in [10], 23.9 µM (active) and inactive. The Potency result in experiment [3], in [4], in experiment [5], in experiment [6], in experiment [7] and in experiment [9] was “inactive” each time.

`CCCCCCCCCCn1cc[n+](C)c1`: the Potency entry in [1], in experiment [3], in experiment [4], in [5] and in experiment [9] was “inactive” throughout.

Turning to `CC[N+]1(C)CCCC1`, the Potency entry in experiment [1], in [2], in experiment [3], in [4], in [5] and in [9] was “inactive” each time. For the same molecule, the Potency entry in experiment [10] is “inactive”.

Turning to `C[N+](C)(C)Cc1ccccc1`, the Potency result in [1], in [2], in experiment [3], in experiment [4], in [9] and in experiment [10] was “inactive” throughout. Moreover, the Potency in experiment [5] is 48.7 µM (active) and inactive.

As to `CN(C)[C@@H]1C(=O)C(C(N)=O)=C(O)[C@@]2(O)C(=O)C3=C(O)c4c(O)cccc4[C@@](C)(O)[C@H]3[C@H](O)[C@@H]12`, the Potency result in experiment [1], in experiment [2], in experiment [3], in experiment [4], in experiment [5] and in experiment [9] was “inactive” in each case. Also, the Potency entry in experiment [10] was “inactive”.
